Reference: PubChem BioAssay AID504834 (National Center for Advancing Translational Sciences (NCATS), 2011)
Where “and” joins values, the source holds several entries; their conditions need not be identical. Identical values can stand only once. The whole screen tested about 320,000 compounds, of which about 22,000 (6.9%) were called active. Another 27% or so got no clear call; they are omitted. What follows is part of a selection rich in actives, with near analogues and random picks from the rest. A number with no mark means an inactive call. The call rests on the fitted dose curve; in most records, active means well fitted inhibition curve with a large enough effect; inconclusive means small, poorly fitted or top-dose-only effect, or another doubt; inactive means no such curve, though single readings can be large or run the other way.

Test: Primary qHTS for delayed death inhibitors of the malarial parasite plastid, 96 hour incubation
Settings: P. falciparum luciferase reporter growth; series mostly up to 28.7 µM; activity change, negative = inhibition: at the top concentration
Method in brief: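 Two-generation exposure (96 h) targets delayed-death phenotype. Reporter parasites carrying integrated firefly luciferase, in red cells at 2% hematocrit and 0.05% parasitemia final, kept at 37 C, 5% CO2; luminescence loss indicates inhibition.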
On the % scale 0 is the no-effect control and ±100 the full control effect; potency means the concentration at half of the fitted maximal effect.

Structure (SMILES)	activity change, negative = inhibition	Potency
CC(C)(C)OC(=O)NCCCCCC(=O)N/N=C/c1coc2ccccc2c1=O	80.7%	
CC(C)c1nc2cc(C(=O)NC(C)c3cnn(C)c3)ccc2o1 (centres undefined)	-15.1%	
COc1ccc(C(C(=O)NC(C)(C)C)N(Cc2ccc(F)cc2)C(=O)CCC(=O)Nc2cc(C)on2)cc1 (centres undefined)	10.8%	
CCCC(=O)Nc1nnc(-c2ccccc2)o1	3.75%	
CS(=O)(=O)Nc1ccccc1N=C(c1ccccc1)c1ccccc1	3.7%	
Cc1cccc(NC(=O)NC(=S)NC(=O)c2ccccc2)c1	111%	
COc1ccc(/C=C(\C#N)C(=O)OCC(=O)N(C)C2CCS(=O)(=O)C2)cc1 (centres undefined)	11.7%	
CC(=O)N1CCc2cc(S(=O)(=O)Nc3ccccc3N3CCN(C)CC3)ccc21	-21.8%	
CSc1ccc(CNCCN2CCOCC2)cc1	-19%	
COc1ccc(S(=O)(=O)N(CC(=O)N/N=C/c2ccc(C(=O)O)cc2)Cc2ccccc2)cc1OC	32.2%	
O=C(Cc1ccccc1)N1CCN(S(=O)(=O)c2ccc([N+](=O)[O-])cc2)CC1	0.489%	
COc1ccc(N2CCN(CCNC(=O)Nc3cc(Cl)ccc3Cl)CC2)cc1		5.22 µM (active)
Cc1cc(NC(=O)COc2ccc([N+](=O)[O-])cc2)no1	-28.6%	
Cc1cccc(NC(=O)c2cc(S(=O)(=O)N3CCC4(CC3)OCCO4)ccc2F)c1	23.8%	
C1=C(CCNc2ncnc3c2cnn3-c2ccccc2)CCCC1		0.104 µM (active)
O=C1CN(C(=O)c2ccccc2F)C(c2ccc(F)cc2)c2cc(F)ccc2N1 (centres undefined)	13%	
CN(C)CCNc1ccc(-c2n[nH]c(=O)c3ccccc23)cc1[N+](=O)[O-]	0%	
COc1ccc(C(=O)OCC(=O)c2ccc(C)c(S(=O)(=O)N3CCOCC3)c2)cc1OC	5.96%	
Cc1cc(=O)oc2c(C(=O)c3ccccc3)c(OCC(N)=O)ccc12	0.359%	
Cc1cccc(-n2nc3c(c2NC(=O)c2cc4ccccc4o2)CS(=O)(=O)C3)c1	-14.9%	
Cn1c(CNC(=O)c2ccco2)nnc1SCC(=O)N1CCN(c2ccccc2)CC1	-1.11%	
Cc1nccn1CCCNC(=O)CC1C(=O)NCCN1Cc1ccc(Cl)c(F)c1 (centres undefined)	2.21%	
Cc1ccc(-c2csc(NNC(=O)c3ccccc3)n2)cc1		3.7 µM (active)
O=C(Nc1ccccc1C(=O)N1CCOCC1)c1ccc(CSc2ccccc2)cc1	-3.39%	
CN(C1CCS(=O)(=O)C1)S(=O)(=O)c1ccc2ccccc2c1 (centres undefined)	17.6%	
CCOc1ccc(S(=O)(=O)NCCSc2ccccc2)cc1	61.3%	

Structure (SMILES)	activity change, negative = inhibition	Potency
Oc1c(Cl)cc(Cl)c(Cl)c1Cc1c(O)c(Cl)cc(Cl)c1Cl		12 µM (active) and 9.28 µM (active)
O=C(NNS(=O)(=O)c1ccc(Cl)cc1)C1CCN(Cc2ccccc2)CC1	85.3%	
Cc1ccc(S(=O)(=O)N(CCCN(C)C)Cc2ccc3c(c2)OCO3)cc1	29.2%	
O=C(CCc1ccccc1)NCc1cccnc1	12.9%	
Cc1nn(Cc2ccccc2Cl)c(Cl)c1C(=O)OC(C(=O)NC(N)=O)C(C)C (centres undefined)		13.1 µM (active)
COc1ccc(C(=O)Nc2ccc(C3(C#N)CCCC3)cc2)cc1OC	45.8%	
CCOc1ccc(N2CC(C(=O)NCCN3C(=O)S/C(=C\c4cccnc4)C3=O)CC2=O)cc1 (centres undefined)	14.5%	
O=C(Nc1cccnc1)c1cc([N+](=O)[O-])ccc1Cl	-2.06%	
CCc1ccc(C2C(C#N)=C(N)Oc3n[nH]c(CC(=O)OC)c32)cc1 (centres undefined)	-3.61%	
Cc1ccc(OCC(=O)Nc2nnc(-c3ccco3)s2)cc1	12.4%	
Cc1cnc(CN(C)C(=O)C2CCC(=O)N(CCc3cccc(F)c3)C2)[nH]1 (centres undefined)	-11.6%	
CCCN(CC(=O)Nc1ccccc1OC)C(=O)CCC(=O)c1ccc(F)cc1	1.55%	
COc1cccc(CC(=O)Nc2nc(-c3ccc(OC)c(OC)c3)cs2)c1	-22.7%	
CCOC(=O)c1[nH]c2c(c1-c1ccccc1)C(=O)CC(c1ccc(Cl)cc1)C2 (centres undefined)		9.28 µM (active)
O=c1[nH]c(NCCO)nnc1Cc1ccc(Cl)cc1	28.5%	
COc1cc(C(=O)N/C(=C\c2cn(C)c3ccccc23)C(=O)N2CCOCC2)cc(OC)c1OC	30.2%	
Cc1cc(=O)oc2cc(OC(C)C(=O)NCCc3ccc(S(N)(=O)=O)cc3)ccc12 (centres undefined)	2.05%	
COc1ccccc1CN1CC(C(=O)NCCc2cn[nH]c2)CCC1=O (centres undefined)	13.9%	
Cc1ccsc1/C=N/NC(=O)Cc1cc(=O)[nH][nH]1	-14.1%	
COc1ccc(N2CCN(C(=O)c3ccc(N4CCCCS4(=O)=O)cc3)CC2)cc1	108%	
O=C(CCc1nc2ccccc2c(=O)[nH]1)OCC(=O)c1cccc(Cl)c1	51.6%	
O=C(OCCN1C(=O)c2ccccc2C1=O)Oc1ccccc1	-2.14%	
Cc1cccn2cc(-c3cccc(S(=O)(=O)N4CCCCC4)c3)nc12	5.08%	
O=C(Nc1ccc2c(c1)CCC2)c1cccc(S(=O)(=O)N2CCN(c3ccc(F)cc3)CC2)c1		9.28 µM (active)
CC1CCN(C(=O)CCNC(=O)c2ccccc2)CC1	0%	
CCOc1ccccc1-c1cc(C(=O)N2CCOCC2)c2ccccc2n1	-10.4%	

Structure (SMILES)	activity change, negative = inhibition	Potency
CN(C(=O)c1ccccc1)c1nccnc1C#N	-10%	
O=C(Nc1cccc(F)c1)NC1CCCc2ccccc21 (centres undefined)	-14.7%	
O=c1cc(-c2ccccc2)nc(N2CCCCC2)[nH]1	-15.8%	
CC(=O)c1c(C)[nH]c(C(=O)CN2C(=O)NC(C)(C)C2=O)c1C	19.8%	
Nc1nnc2c(C(F)(F)F)nc3ccccc3n12	37.9%	
CCOC(=O)CN(Cc1ccc(OC)c(OC)c1)S(=O)(=O)c1ccc(OC)cc1		9.28 µM (active)
CCOC(=O)c1cc(NC(=O)SCC(=O)O)c(C)nc1C		7.38 µM (active)
COc1cc(OC)cc(C(=O)NCCSCc2ccc(Cl)cc2)c1	15.3%	
S=C(NCCc1ccccc1)NCC1CCCO1 (centres undefined)	8.12%	
COc1cc2c(cc1OC)C(c1ccc(C)o1)CC(=O)N2 (centres undefined)		13.1 µM (active)
CN(NC(=O)c1ccccc1F)c1nc(C(F)(F)F)nc2ccccc12		11.7 µM (active)
Cc1cccc(C(=O)Nc2ccc(Oc3cnccn3)cc2)c1	63.5%	
O=C1C=C(c2cccc(Br)c2)C[C@@H](c2ccc(F)cc2)C1		2.33 µM (active)
c1ccc(-n2ncc3c(N4CCCC4)ncnc32)cc1	27.8%	
Cc1ccc(CN2C(=O)CCC2C(=O)NCCCN2CCCCC2C)cc1 (centres undefined)	200%	
O=C(Nc1nccs1)C1CCN(S(=O)(=O)c2ccc(Cl)c(C(F)(F)F)c2)CC1		13.1 µM (active)
OC(CNCc1ccc2c(c1)OCO2)COc1ccccc1 (centres undefined)	-21.4%	
CN(c1ccccc1)S(=O)(=O)c1ccc(C(=O)NCCc2ccccc2)cc1	4.97%	
Cc1nnc2n1N=C(c1ccccc1)CS2	22%	
COc1ccc(CNC(=O)C2CCN(S(=O)(=O)c3ccc(SC)cc3)CC2)cc1	2.03%	
O=C(CCn1c(=S)[nH]c2cc3c(cc2c1=O)OCO3)NCc1ccc(Cl)cc1		11.7 µM (active)
CN(CC(=O)NC1CCCCC1)S(=O)(=O)c1cccc2cccnc12	22.2%	
O=[N+]([O-])c1ccc(Sc2n[nH]c(-c3ccco3)n2)nc1	219%	
Cc1ccc(S(=O)(=O)N2[C@@H](c3ccccc3F)C(C(=O)O)=CC[C@H]2c2ccc(Cl)cc2)cc1	59.7%	
COc1ccccc1C1/C(=C(/O)c2ccc(C)cc2)C(=O)C(=O)N1Cc1ccco1 (centres undefined)	-16.6%	
O=C(NNC(=O)c1cc(-c2ccccc2Cl)nc2ccccc12)c1csc(N2CCOCC2)n1	-6.34%	

Structure (SMILES)	activity change, negative = inhibition	Potency
CCN1C(=NCC(C)C)N[C@@H](CCc2ccccc2)[C@H](C(=O)NCC(C)C)[C@H]1C	35.7%	
COc1cc2nc(Cl)nc(NCCO)c2cc1OC	1.36%	
NC(=O)COC(=O)/C=C/c1ccc2ccccc2n1	0.945%	
COc1ccc(CCNC(=O)C2CCCN2C(=O)Nc2ccccc2)cc1OC (centres undefined)	-9.5%	
COC(=O)c1ccc(-n2cnc3ccccc32)nc1	0%	
CCOC(=O)C1CCCN(S(=O)(=O)c2ccc(-n3cnnn3)c(C)c2)C1 (centres undefined)	4.73%	
CC(C)(Oc1ccc(Cl)cc1)C(=O)OCC(=O)NCCc1ccc(S(N)(=O)=O)cc1	9.46%	
COc1cccc(CNC(=O)Cn2c(=O)oc3cc(S(=O)(=O)N4CCCCC4)ccc32)c1	-26.1%	
COc1cccc(NC(=O)CN(C)C(=O)c2cc(C3CC3)nn2-c2ccccc2)c1	-26.3%	
CC(C)c1nccn1S(=O)(=O)c1cc([N+](=O)[O-])ccc1Cl		11.7 µM (active)
O=C(COC(=O)Cn1[nH]c(=O)c2ccccc2c1=O)Nc1ncc(Cl)cc1Cl	25.8%	
CCNC(=O)c1cnn(-c2ccccc2)c1-c1ccccc1	-20%	
Nc1c(N(Cc2ccco2)C(=O)c2cccc(F)c2)c(=O)[nH]c(=O)n1Cc1ccccc1	-29.7%	
Cc1ccc(S(=O)(=O)N(C)C)cc1NC(=O)COC(=O)/C=C/c1cccs1	-0.398%	
Fc1ccccc1/C=C1\CCCC2=C1Nc1ncnn1C2c1ccccc1F (centres undefined)		1.04 µM (active)
CN1CCN(c2ncc3c(n2)CC(c2ccccc2F)CC3=O)CC1 (centres undefined)	40.8%	
CCn1ccnc1CNC(=O)CC1C(=O)NCCN1CCCc1ccccc1 (centres undefined)	1.79%	
COc1cccc(N2C(=O)C3CCCN3C2c2ccc(F)cc2)c1 (centres undefined)		10.4 µM (active)
C=CCN1CC(C)/C(=N\O)CC1C (centres undefined)	31.3%	
CCOC(=O)COc1ccc(Cl)cc1C1NC(=O)NC(C)=C1C(C)=O (centres undefined)	-16%	
COc1ccc(N2CCN(C(=O)CN3C(=O)COc4ccccc43)CC2)cc1	2.23%	
CCCn1c2ccccc2c2cnn(CC(=O)NCCCN3CCCCC3CC)c(=O)c21 (centres undefined)	9.2%	
CC1CC(NC(=O)/C(C#N)=C/c2ccc[nH]2)CC(C)(C)C1 (centres undefined)		3.29 µM (active)
Cc1nc(N)nc(SCc2ccc([N+](=O)[O-])cc2)c1N	18.6%	
CCOC(=O)N1CCC(NC(=O)C(NS(=O)(=O)c2ccc3c(c2)CCN3C(=O)CC)C(C)C)CC1 (centres undefined)		16.5 µM (active)
CCOc1ccc(CN(C)C(=O)c2ccc(=O)[nH]c2)cc1	-5.36%	
